Data reported in PubChem BioAssay.
Records with an inconclusive call do not appear. Activity calls are given as the source filed them.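 Rule for the calls, unless noted: active = viability at or below 30% in both replicate assays; inconclusive = viability at or below 30% in just one of the two assays; inactive = the rest.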

What was measured:
[1] = reducers of endogenous Her2 protein level, primary screen, SKBR3 breast tumor cells, AlphaScreen, ATP viability (AID 461;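 active = Her2 level under about 52% in both replicate screens, with viability over 70% of control, limit read from the data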;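 for Her2 level: lower value means less Her2 protein in the cells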;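 for viability: percent of carrier control wells set as 100% viability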); conditions: 18-24 h, measured here: SKBR3 viability, ATP luminescence, at 10 µM
[2] = biological target: Receptor tyrosine-protein kinase erbB-2 (Homo sapiens) (UniProt P04626); assay: as above; conditions: 18-24 h, at 10 µM, stronger effect = lower value
[3] = SK-BR-3 cell growth inhibitors, pilot screen, 24 h, human (AID 572;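 active = viability at or below 10% of carrier control in both of two separate runs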;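 note: compound exposure lasted between 18 and 24 h rather than exactly 24 h; 100% = carrier-treated control wells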); conditions: SK-BR-3 viability, CellTiter-Glo luminescence, at 10 µM, stronger effect = lower value
[4] = HUVEC growth inhibition – cell-based, human, primary screen (AID 575); conditions: HUVEC proliferation, CellTiter-Glo luminescence, 72 h; at 10 µM; stronger effect = lower value;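 note: 100% = median of untreated cell wells with 0.1% DMSO on each plate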
[5] = growth inhibitors of H69AR lung tumor, primary screen, human, duplicate replicates (AID 580;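 active = viability at or under a set limit in both replicates, limit being median viability minus 3 SD, cut at about 48% in these data, passing the limit was not always enough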;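 note: 100% = mean luminescence of untreated wells and 0% = no signal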); conditions: H69AR lung tumor cells viability, ATP luminescence, 72 h; at 10 µM; stronger effect = lower value
[6] = reversal of MRP1-mediated doxorubicin resistance, pilot screen, H69AR cells, doxorubicin co-treatment (AID 601;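 active = viability loss from added drug above about 55%, and viability with drug at most 40%, in both replicates, limit read from the data, passing the limit was not always enough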); conditions: CellTiter-Glo, 72 h, at 10 µM; for differential viability (reversal): stronger effect = higher value
[7] = 384-well plate pilot, post-Golgi transport modulator project, inhibition of yeast transport mutant growth (AID 636; in the data active = inhibition above about 31%); conditions: absorbance 615 nm, about 18 h, stronger effect = higher value
[8] = growth suppression of yeast trafficking mutant, preliminary HTS, modulators of trafficking downstream of Golgi apparatus project, 1536-format plate, OD 615 nm (AID 637; in the data active = inhibition above about 30%); conditions: yeast transport mutant growth, absorbance 615 nm, 18 h; stronger effect = higher value
[9] = OD615 S. cerevisiae growth inhibition, permissive medium, pilot counter-assay, permissive growth control for S. cerevisiae lifespan shortening project (AID 705;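 active = growth inhibition above 25% in both replicates, a cutoff set 3 SD above the mean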); conditions: OD615, 24 h, at 10 µM, stronger effect = higher value
[10] = Restrictive medium S. cerevisiae growth inhibition, OD615, pilot screen of yeast lifespan reduction project, restrictive growth control (AID 706;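 active = growth inhibition above a set limit, 3 SD over mean compound inhibition, in both replicates, cut at about 43% in these data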;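 note: modified DeaD lifespan yeast strain shifted to restrictive glucose medium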); conditions: OD615, 48 h, at 10 µM, stronger effect = higher value
[11] = viability gain of MRP-1-high H69AR cells under doxorubicin, pilot screen, MRP-1 activator project, CellTiter-Glo, duplicate (AID 807;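 active = viability increase at or above a cutoff of the median across tested compounds plus 3 SD, cut at about 8.5% in these data, passing the limit was not always enough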;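 note: compound pretreatment 18-22 h then 72 h combined with doxorubicin; 0% = doxorubicin alone and 100% = vehicle without doxorubicin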); conditions: H69AR viability with doxorubicin, CellTiter-Glo luminescence; at 10 µM; stronger effect = higher value
[12] = growth suppression of beta-catenin knockout HCT116, pilot screen, human colon tumor cells (AID 823;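 active = cell viability at or below a set limit in both duplicate runs, the limit being the all-compound median minus 4 SD, cut at about 23% in these data, passing the limit was not always enough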;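 note: 0% = wells killed by 20 µM Hyamine and 100% = untreated DMSO cell wells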); conditions: CellTiter-Glo, 60 h, at 10 µM, stronger effect = lower value
[13] = growth suppression of PTEN-deleted HCT116, pilot screen, cell-based, HCT116 clonal line, CellTiter-Glo (AID 824;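 active = viability at or below 27.92% in each of two runs, the all-compound median minus 4 SD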;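 note: 0% = 20 µM Hyamine control and 100% = vehicle cell control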); conditions: 60 h, at 10 µM, stronger effect = lower value
[14] = inhibitors of the yeast RAM network, pilot screen, dse1pr::URA3 reporter, 5-FOA selection (AID 869;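 active = inhibition over a set limit, the all-compound mean plus 3 SD, in both replicate runs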;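 note: 0% = DMSO wells with no growth and 100% = 10 µM 1-NA-PP1 with full growth; RAM network block rescues cells from 5-FOA so hits raise OD615 growth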); conditions: S. cerevisiae dse1pr::URA3 5-FOA growth, OD615, 2 d; at 10 µM; stronger effect = higher value; strain carries analog-sensitive mutant Cbk1 kinase
[15] = RAM signaling pathway blockade in yeast – S. cerevisiae, Pdr1DBD-CYC8 efflux-inhibited sensitized strain, primary screen (AID 1298;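 active = RAM network inhibition above 8.4% in each of two replicates, 3 SD over the compound average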;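 note: 0% = DMSO untreated cells without growth and 100% = 10 µM 1-NA-PP1 full growth; higher means more yeast growth rescued from 5-FOA killing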); conditions: S. cerevisiae cbk1-as DSE1-URA3 strain, 5-FOA growth OD615, 2 d; at 50 µM; stronger effect = higher value
[16] = H69AR cells + 2 uM doxorubicin, measured here: viability with 2 uM doxorubicin, stronger effect = lower value
[17] = H69AR cells, compound alone cytotoxicity

Receptor tyrosine-protein kinase erbB-2 (Homo sapiens), sequence (P04626 whole entry, looked up): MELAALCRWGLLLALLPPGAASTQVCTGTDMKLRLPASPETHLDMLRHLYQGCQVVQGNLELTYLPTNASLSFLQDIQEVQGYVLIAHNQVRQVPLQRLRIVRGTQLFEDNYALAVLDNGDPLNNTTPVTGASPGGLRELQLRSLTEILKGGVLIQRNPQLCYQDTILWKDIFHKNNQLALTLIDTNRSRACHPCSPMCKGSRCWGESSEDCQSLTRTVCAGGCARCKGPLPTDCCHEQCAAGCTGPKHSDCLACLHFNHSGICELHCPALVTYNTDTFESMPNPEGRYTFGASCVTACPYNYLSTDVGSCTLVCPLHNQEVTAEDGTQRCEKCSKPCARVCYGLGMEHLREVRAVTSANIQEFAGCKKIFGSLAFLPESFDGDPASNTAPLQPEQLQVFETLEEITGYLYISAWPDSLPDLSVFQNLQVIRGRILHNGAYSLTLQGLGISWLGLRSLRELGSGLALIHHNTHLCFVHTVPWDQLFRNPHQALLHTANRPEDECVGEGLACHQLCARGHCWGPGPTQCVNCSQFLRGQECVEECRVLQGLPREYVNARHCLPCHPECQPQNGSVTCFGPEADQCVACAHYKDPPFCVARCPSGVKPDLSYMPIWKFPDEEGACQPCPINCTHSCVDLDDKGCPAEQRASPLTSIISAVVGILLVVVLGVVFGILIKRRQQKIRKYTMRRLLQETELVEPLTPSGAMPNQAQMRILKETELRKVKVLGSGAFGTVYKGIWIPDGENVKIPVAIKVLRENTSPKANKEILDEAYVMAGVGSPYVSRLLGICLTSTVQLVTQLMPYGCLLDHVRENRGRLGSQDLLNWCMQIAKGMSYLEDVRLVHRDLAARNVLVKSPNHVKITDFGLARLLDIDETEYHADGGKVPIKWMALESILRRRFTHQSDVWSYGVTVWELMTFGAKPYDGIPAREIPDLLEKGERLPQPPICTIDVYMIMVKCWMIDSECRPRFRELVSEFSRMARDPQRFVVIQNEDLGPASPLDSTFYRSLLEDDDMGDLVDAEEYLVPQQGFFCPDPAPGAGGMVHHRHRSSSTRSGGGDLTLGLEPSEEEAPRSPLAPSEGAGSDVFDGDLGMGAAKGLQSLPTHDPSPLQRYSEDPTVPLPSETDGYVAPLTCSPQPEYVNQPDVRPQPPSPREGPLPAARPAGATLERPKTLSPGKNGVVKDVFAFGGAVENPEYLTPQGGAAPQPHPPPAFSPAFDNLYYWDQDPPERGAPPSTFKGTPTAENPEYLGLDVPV

CCOc1ccccc1C(=O)Nc1cc(=O)n(C)c(=O)n1C
89.5%: viability [1]
88.1%: viability [6, 17]
inactive: Her2 level [2] 88.5% | viability [3] 89.5% | viability [4] 86.8% | viability [5] 88.1% | differential viability (reversal) ([6]; H69AR cells + 2 uM doxorubicin) -1.81% | inhibition [7] -5.47% | inhibition [8] 3.5% | growth inhibition [9] -0.335% | growth inhibition [10] 2.84% | viability increase [11] -0.06% | viability [12] 103% | viability [13] 100% | inhibition [14] 0.715% | RAM network inhibition [15] -2.04%
89.9%: viability [6, 16]

Cc1c(C(=O)OCCOC(C)C)[nH]c2c1C(=O)CC(c1ccco1)C2 (stereo not given)
72.7%: viability [6, 16]
inactive: Her2 level [2] 73% | viability [3] 81% | viability [4] 50.2% | differential viability (reversal) ([6]; H69AR cells + 2 uM doxorubicin) -34.4% | inhibition [7] 1.47% | inhibition [8] -4.59% | growth inhibition [9] -3.61% | growth inhibition [10] -3.07% | viability increase [11] -4.69% | inhibition [14] 0.735% | RAM network inhibition [15] -1.95%
38.3%: viability [6, 17]
active: viability [5] 38.3% | viability [12] 17.1% | viability [13] 17.8%
81%: viability [1]

CCOc1ccccc1NC(=O)CC1Nc2cc(C)c(C)cc2NC1=O (stereo not given)
59.2%: viability [6, 17]
80.5%: viability [1]
85%: viability [6, 16]
inactive: Her2 level [2] 82% | viability [3] 80.5% | viability [4] 68.7% | viability [5] 59.2% | differential viability (reversal) ([6]; H69AR cells + 2 uM doxorubicin) -25.8% | inhibition [7] -1.67% | inhibition [8] -5.5% | growth inhibition [9] -16.7% | growth inhibition [10] -12.1% | viability increase [11] -5.9% | viability [12] 77.5% | viability [13] 77.8% | inhibition [14] 0.04% | RAM network inhibition [15] 5.85%

O=C(c1ccc(Cl)s1)N1CCN(c2nc3ccccc3s2)CC1
inactive: Her2 level [2] 78% | viability [3] 84% | viability [4] 69.4% | viability [5] 85.9% | differential viability (reversal) ([6]; H69AR cells + 2 uM doxorubicin) -0.215% | inhibition [7] -3.47% | inhibition [8] 2.5% | growth inhibition [9] 3.6% | growth inhibition [10] -3.27% | viability increase [11] 0.2% | viability [12] 81% | viability [13] 83.7% | inhibition [14] 2.66% | RAM network inhibition [15] 2.18%
86.1%: viability [6, 16]
84%: viability [1]
85.9%: viability [6, 17]

Cc1ccccc1Cn1cc(/C=N/n2cnnc2)c2ccccc21
95.4%: viability [6, 17]
100%: viability [1]
82%: viability [6, 16]
inactive: Her2 level [2] 99.5% | viability [3] 100% | viability [4] 68.7% | viability [5] 95.4% | differential viability (reversal) ([6]; H69AR cells + 2 uM doxorubicin) 13.3% | inhibition [7] -2.6% | inhibition [8] 4.83% | growth inhibition [9] 7.88% | growth inhibition [10] 23.3% | viability increase [11] -4.78% | viability [12] 67.8% | viability [13] 61.6% | inhibition [14] 1% | RAM network inhibition [15] -0.25%
